Shown are actives, neighbours in structure and some others; about 12% of the full set was active somewhere.
Sfp inh – qHTS Assay for Inhibitors of Bacillus subtilis Sfp phosphopantetheinyl transferase (PPTase). 4'-phosphopantetheinyl transferase ffp (Bacillus subtilis), Q9F4F7. Biochemical Sfp PPTase activity, qHTS. Potency, µM, actives largely listed as inhibitors. 310,000 tested, 3.5% active. AID 1490, 2009;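 note: the enzyme is Sfp with the accession as filed and its product quenches rhodamine fluorescence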
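Compounds were incubated with enzyme (final 15 nM) for 15 min at room temperature before substrate addition started the reaction. Fluorescence at 525 nm excitation, 598 nm emission was recorded immediately and after 30 minutes.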
BAZ2B block – qHTS Assay for Inhibitors of BAZ2B. Potency, µM (top dose mostly 114 µM), hits mostly inhibitors. 360,000 tested, 4.4% active. AlphaScreen BAZ2B-H3K14Ac peptide displacement. Bromodomain adjacent to zinc finger domain protein 2B (Homo sapiens), Q9UIF8; note: nearly all actives have a fitted effect of over 60% in size
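Multi-concentration screen (max 110 uM) measuring displacement of acetylated histone H3 peptide from BAZ2B by AlphaScreen, using 50 nM protein, 50 nM peptide and 10 ug/mL streptavidin donor plus Ni-chelate acceptor beads.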
PLK1 PBD block – qHTS for Inhibitors of PLK1-PDB (polo-like kinase 1 - polo-box domain): Primary Screen. 360,000 tested, 2.8% active. Serine/threonine-protein kinase PLK1 (Homo sapiens), P53350. Plk1 PBD binding of FITC phosphopeptide, fluorescence polarization. Potency, µM, most hits filed as inhibitors; note: series mostly up to about 57 µM; nearly all actives have a fitted effect of over 65% in size
JMJD2A Tudor inh – qHTS Assay for Inhibitors of JMJD2A-Tudor Domain | AID 504339, 2011 | 390,000 tested, 4.4% active | Lysine-specific demethylase 4A (Homo sapiens), O75164 | AlphaScreen JMJD2A-Tudor / H3K4me3 peptide binding | Potency, µM (titrated, usually from 114 µM), usual class: inhibitors; note: nearly all actives have a fitted effect of over 50% in size
HP1b chromo inh – HTS for Inhibitors of HP1-beta Chromodomain Interactions with Methylated Histone Tails. AID 540317, 2011. Potency, µM (doses to about 114 µM), hits mostly inhibitors. Chromobox protein homolog 1 (Homo sapiens), P83916. 390,000 tested, 0.56% active. AlphaScreen HP1-beta / biotin-H3K9me3 peptide binding; note: nearly all actives have a fitted effect of over 70% in size
Target sequence (P83916 whole entry, looked up): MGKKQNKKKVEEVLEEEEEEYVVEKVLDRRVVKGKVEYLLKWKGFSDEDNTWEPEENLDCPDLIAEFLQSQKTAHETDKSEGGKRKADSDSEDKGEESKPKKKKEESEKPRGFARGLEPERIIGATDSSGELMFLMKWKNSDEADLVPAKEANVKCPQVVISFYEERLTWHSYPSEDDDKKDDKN
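HP1-beta protein (50 nM final) preincubated 30 min at room temperature with biotinylated H3(1-18)K9me3 peptide (50 nM) in PBS pH 7.4, 0.01% Tween-20, then compound added for 30 min. AlphaScreen streptavidin donor/nickel chelate acceptor beads (10 ug/mL final), 30 min dark, luminescence read.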
G9a inh – qHTS Assay for Inhibitors of Histone Lysine Methyltransferase G9a | Histone-lysine N-methyltransferase EHMT2 (Homo sapiens), Q96KQ7 | AID 504332, 2011 | Potency, µM (series often up to 102 µM), usual class: inhibitors | G9a H3K9 monomethylation, AlphaScreen, 2 h | 350,000 tested, 8.8% active; note: nearly all actives have a fitted effect of over 75% in size
Target sequence (Q96KQ7 913-1193 limits assumed): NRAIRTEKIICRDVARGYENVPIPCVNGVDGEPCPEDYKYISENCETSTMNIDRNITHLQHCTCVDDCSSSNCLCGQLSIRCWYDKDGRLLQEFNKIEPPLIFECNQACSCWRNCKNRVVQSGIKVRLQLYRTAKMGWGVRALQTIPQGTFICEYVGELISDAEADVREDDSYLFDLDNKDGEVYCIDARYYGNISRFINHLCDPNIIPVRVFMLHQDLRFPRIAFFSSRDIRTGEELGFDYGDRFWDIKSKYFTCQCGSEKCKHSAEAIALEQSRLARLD
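Readings reflect AlphaScreen signal from monomethyl-H3K9 antibody detection. HMT at 20 nM; substrate b-H3K9 500 nM; cofactor SAM 20 uM; 2 h RT reaction; compounds tested as titrations in qHTS with 15 min preincubation.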
Of the large screens only hits and unclear results are named; the others gave an inactive call. Calls come from the whole dose curve; as a rule, active = well fitted curve in the direction sought with a large enough effect; inconclusive = small, poorly fitted or top-dose-only effect, or another doubt; inactive = no such curve, though single readings can be large; an effect the other way counts as inactive or inconclusive.

O=C(NCC1CCCN1S(=O)(=O)c1ccccc1)C(=O)NC1CC1 (stereo unspecified)	JMJD2A Tudor inh 35µM, G9a inh 50µM (no result: Sfp inh)
COc1ccc([C@]23Cc4ccccc4C(O2)c2c(c4ccc(OC)cc4oc2=O)O3)cc1	BAZ2B block inconclusive (no result: PLK1 PBD block, JMJD2A Tudor inh, HP1b chromo inh)
Nc1ccc(Oc2cc(N)cc(Oc3ccccc3)c2)cc1	BAZ2B block 50µM, JMJD2A Tudor inh inconclusive, HP1b chromo inh inconclusive, G9a inh inconclusive
Cc1[nH]c(=O)[nH]c(=O)c1NC(=O)c1ccccc1[N+](=O)[O-]	none (no result: Sfp inh, BAZ2B block, JMJD2A Tudor inh, HP1b chromo inh, G9a inh)
c1ccc(-c2cc(-c3ccccc3)ncn2)cc1	none (no result: Sfp inh, BAZ2B block, G9a inh)
CCCCN(C(=O)C1CC(=O)N(c2ccc(C)cc2)C1)c1c(N)n(CCC)c(=O)[nH]c1=O (stereo unspecified)	G9a inh 45µM (no result: Sfp inh)
Cc1ccc(CC(=O)NNC(=O)c2ccncc2)cc1C	PLK1 PBD block 12µM, HP1b chromo inh inconclusive, G9a inh 4.5µM (no result: Sfp inh)
N#Cc1nc(-c2ccc(OCc3ccccc3)cc2)oc1N1CCC(C(N)=O)CC1	none
Cc1ccc(NCN2C(=O)C3C4CCC(C4)C3C2=O)cc1 (stereo unspecified)	none (no result: PLK1 PBD block, JMJD2A Tudor inh, HP1b chromo inh)
Cc1[nH]c2ccc(C(=O)N3CCN(c4ccccc4F)CC3)cc2c1C	BAZ2B block inconclusive, JMJD2A Tudor inh 89µM, HP1b chromo inh inconclusive, G9a inh inconclusive (no result: Sfp inh, PLK1 PBD block)
CCOc1ccc(S(=O)(=O)N/N=C2/CC(c3ccccc3)Oc3ccccc32)cc1 (stereo unspecified)	G9a inh 7.94µM
O=C(Cc1ccc(F)cc1)N/N=C/c1ccc(-c2ccc(Cl)c(C(=O)O)c2)o1	Sfp inh 28.2µM, G9a inh inconclusive
Cc1ccccc1/C=C1\C(=O)Nc2ccc(F)cc21	BAZ2B block inconclusive
COc1ccc(NC(=O)C2(C)CCN2Cc2csc3ccccc23)cc1OC (stereo unspecified)	none (no result: Sfp inh, BAZ2B block, JMJD2A Tudor inh, HP1b chromo inh, G9a inh)
O=C(N/N=C/c1ccc(O)cc1)c1cc[n+](Cc2ccccc2)cc1	G9a inh inconclusive
COC(=O)c1ccc(NC(=S)Nc2ccc(O)cc2)cc1	Sfp inh inconclusive, PLK1 PBD block inconclusive, G9a inh 50µM
CC(C)NC(=O)Cn1ncn2c(cc3cc(F)ccc32)c1=O	none (no result: Sfp inh, PLK1 PBD block)
CN(C)c1ccc(-c2nn3c(-c4ccc(Cl)cc4Cl)nnc3s2)cc1	G9a inh 14µM (no result: PLK1 PBD block, JMJD2A Tudor inh, HP1b chromo inh)
CC1C2(C)OCC(C#N)(C(=N)O2)C1(C#N)C#N (stereo unspecified)	G9a inh 44.7µM (no result: PLK1 PBD block, JMJD2A Tudor inh, HP1b chromo inh)
Cc1ccc2nc(-c3cc(NC(=O)COc4ccc(C)c(C)c4)ccc3Cl)oc2c1	none (no result: Sfp inh, PLK1 PBD block)
COc1ccc(OCC(=O)OCC(=O)NC2CC2)cc1	none (no result: Sfp inh)
CCN1CCN(C2=C(NS(=O)(=O)c3ccccc3)C(=O)c3ccccc3C2=O)CC1	BAZ2B block inconclusive
COc1ccc(NC(=O)C2CCN(C(=O)NC3CCCCC3)CC2)c(OC)c1	PLK1 PBD block inconclusive, JMJD2A Tudor inh 79µM (no result: BAZ2B block)
Cn1cc(-c2nc3cncnc3n(CCN)c2=O)c2ccccc21	none (no result: BAZ2B block, PLK1 PBD block, JMJD2A Tudor inh, HP1b chromo inh)
O=c1[nH]c(Nc2ccccn2)cc2ccccc12	none (no result: Sfp inh, BAZ2B block, G9a inh)
COc1ccc(OC)c(/C=C(\C#N)c2nc(-c3ccc(F)cc3)cs2)c1	none (no result: Sfp inh, PLK1 PBD block)
Cc1nc2c(sc3nc(N4CCOCC4)c4c(c32)CC(C)(C)OC4)c(-c2ccc(Cl)cc2)c1C(=O)O	none
COCCCNC(=O)/C(C#N)=C/c1ccc(OCC(=O)O)c(OC)c1	BAZ2B block 20µM, PLK1 PBD block 21µM, JMJD2A Tudor inh 50µM, HP1b chromo inh inconclusive, G9a inh 13µM
COc1cccc(OC)c1C(=O)Nc1ccc(N2CCN(S(C)(=O)=O)CC2)cc1	G9a inh inconclusive
COc1cc(N(C)C)ccc1C=c1c2ccccc2n2c1cc(-c1ccccc1)[n+]2C	PLK1 PBD block inconclusive, JMJD2A Tudor inh 17.8µM, HP1b chromo inh inconclusive (no result: Sfp inh, BAZ2B block, G9a inh)
Cn1c(/N=C/c2ccc3c(c2)OCO3)nc2ccccc21	none
CC(=O)c1cccc(NC(=S)NC(=O)c2ccc(Cl)cc2)c1	JMJD2A Tudor inh inconclusive
O=c1cnnc(Nc2ccc(Nc3ccccc3)cc2)[nH]1	JMJD2A Tudor inh inconclusive, G9a inh 40µM
CC(=O)c1cccc(NC(=S)N2CCc3ccccc32)c1	PLK1 PBD block inconclusive, G9a inh 35µM
COc1ccc(Br)cc1CN1C(=O)c2ccccc2C1C(=O)NC1CCCCCC1 (stereo unspecified)	none (no result: Sfp inh, PLK1 PBD block)
CCN(CC)c1nc2c(c(=O)[nH]c(=O)n2C)n1CCOc1ccccc1	none
N/C(Cc1ccc([N+](=O)[O-])cc1)=N\OC(=O)c1ccc([N+](=O)[O-])cc1	BAZ2B block inconclusive, JMJD2A Tudor inh inconclusive, HP1b chromo inh inconclusive, G9a inh 8.9µM
Cc1cc(C)nc(SCC(=O)NCc2ccco2)n1	Sfp inh inconclusive, G9a inh 45µM
Cc1ccc2nc(C(=O)O)c(C(=O)O)nc2c1	BAZ2B block inconclusive, JMJD2A Tudor inh 40µM, G9a inh 35µM
CCOC(=O)C1=C(C)NC2(O)c3ccccc3C(=O)C12O (stereo unspecified)	Sfp inh 79µM, BAZ2B block inconclusive, PLK1 PBD block inconclusive, JMJD2A Tudor inh inconclusive
COc1ccc(Cc2nnc(NC(=O)Cc3cccs3)s2)cc1OC	BAZ2B block 28µM, PLK1 PBD block inconclusive, HP1b chromo inh inconclusive, G9a inh inconclusive
CN1C(C(=O)c2ccccc2)=C(N)c2ccccc2S1(=O)=O	none
CCOC(=O)c1cc2c(=O)n3cccc(C)c3nc2n(Cc2ccccc2Cl)c1=N	none (no result: PLK1 PBD block, JMJD2A Tudor inh, HP1b chromo inh)
CCOc1nc(-c2ccccc2)c2cc(C)ccc2n1	none
CCCN1CCN(CCCNC(=O)c2cnn(-c3ccc(F)cc3)c2-n2cccc2)CC1	none (no result: Sfp inh, PLK1 PBD block)
COc1ccc(NC(=O)C2CCN(C(=O)c3cccs3)CC2)c(OC)c1	PLK1 PBD block 7.5µM, JMJD2A Tudor inh 28µM, HP1b chromo inh inconclusive
